Source: PubChem BioAssay (NCI)
The panel holds about 83,000 compounds, 20% with a hit somewhere; the sample as a whole holds those more often.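 48-hour exposure, single concentration, 96-well plates; percent growth endpoint where 0 means no net growth. Active: below 10.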 Unmarked numbers belong to inactive results. Calls of active or inactive are those of the source.

Assays:
Test in all cases: NCI-60 one-dose screen, 48 h (100 = growth as untreated, 0 = no growth, -100 = all killed)
Settings in all cases: 10 µM unless noted
DU-145 prostate = system: DU-145 prostate
K-562 leukemia = system: K-562 leukemia
MALME-3M melanoma = system: MALME-3M melanoma
MDA-MB-231 breast = system: MDA-MB-231 breast
RXF 393 renal = system: RXF 393 renal
SF-268 CNS = system: SF-268 CNS
UACC-257 melanoma = system: UACC-257 melanoma
M14 melanoma = system: M14 melanoma
HCT-15 colon = system: HCT-15 colon
HT29 colon = system: HT29 colon
SNB-75 CNS = system: SNB-75 CNS
SNB-19 CNS = system: SNB-19 CNS
PC-3 prostate = system: PC-3 prostate
SK-MEL-5 melanoma = system: SK-MEL-5 melanoma
UACC-62 melanoma = system: UACC-62 melanoma
SK-MEL-28 melanoma = system: SK-MEL-28 melanoma
SF-295 CNS = system: SF-295 CNS
SF-539 CNS = system: SF-539 CNS
LOX IMVI melanoma = system: LOX IMVI melanoma
U251 CNS = system: U251 CNS

Row | SMILES | growth (DU-145 prostate) | growth (K-562 leukemia) | growth (MALME-3M melanoma) | growth (MDA-MB-231 breast) | growth (RXF 393 renal) | growth (SF-268 CNS) | growth (UACC-257 melanoma) | growth (M14 melanoma) | growth (HCT-15 colon) | growth (HT29 colon) | growth (SNB-75 CNS) | growth (SNB-19 CNS) | growth (PC-3 prostate) | growth (SK-MEL-5 melanoma) | growth (UACC-62 melanoma) | growth (SK-MEL-28 melanoma) | growth (SF-295 CNS) | growth (SF-539 CNS) | growth (LOX IMVI melanoma) | growth (U251 CNS)
1 | COc1cc(C2CC(=O)Nc3c2c(C)nn3-c2nc3ccccc3[nH]2)cc(OC)c1OC (configuration not stated) | 119% | 99.7% | 106% | 91.6% | 89.8% | 112% | 96.7% | 92.3% | 101% | 109% | 86.9% | 93.4% | 75.2% | 99.7% | 97.2% | 103% | – | – | – | –
2 | Cc1ccc(NC(=O)c2sc3nc4c(cc3c2N)C(=O)CCC4)cc1C | 8.18% (active) | 11.7% | 48.8% | 35.3% | – | 42.7% | 54.2% | 8.39% (active) | 30.6% | 9.71% (active) | -10.3% (active) | 69.3% | 22.4% | 26.9% | 39.6% | 37.3% | 8.72% (active) | -10.4% (active) | 39.2% | –
3 | COc1cc(OC)c(/C=C/c2cc[n+](C)c3ccccc23)c(OC)c1 | 18.5% | 7.21% (active) | 5.28% (active) | 22.5% | – | 15.7% | -24.7% (active) | 36.2% | 90.9% | 0.813% (active) | -13.8% (active) | 26.4% | 16.5% | -47.2% (active) | 12.7% | 24.8% | -48.8% (active) | 12% | -74.2% (active) | –
4 | CCCCNc1ccc2c3c1cccc3c(=O)n1c3ccccc3nc21 | 99.4% | 78.8% | 89.3% | 79.8% | 104% | 101% | – | 93.1% | 76.2% | 80.4% | 73.4% | 101% | 85.5% | 75.5% | 85.9% | 103% | – | 103% | 75.9% | –
5 | COc1ccc(/C=c2/c(=O)[nH]c3nc4sc(C)c(C)c4c(=O)n23)cc1 | 92.6% | 81.6% | 92.6% | 97.3% | 93.7% | 88.5% | – | 96.2% | 73.2% | 88.1% | 93.2% | 88.4% | – | 90.8% | 80.4% | 102% | – | 92.8% | 91.1% | –
6 | CCCCCN(CCCCC)CCC[C@@H](C)[C@H]1CC[C@H]2[C@@H]3[C@H](OCCCN)C[C@@H]4C[C@H](OCCCN)CC[C@]4(C)[C@H]3C[C@H](OCCCN)[C@]12C | 76.5% | -19.4% (active) | 62.2% | 37% | 87.1% | 87.5% | – | 42.8% | 72.3% | 24.5% | 70.6% | 61% | – | 25.1% | 13.6% | 27.9% | – | -21.9% (active) | 3% (active) | –
7 | CCOC(=O)N1CCN(c2nc(Nc3cc(C)[nH]n3)c3ccccc3n2)CC1 | 47.5% | 17.4% | 77.6% | 63.7% | – | 42.6% | 65.7% | 61.6% | 40.4% | 22.6% | -21.2% (active) | 89.2% | 57.2% | 57.9% | 66.8% | 59.6% | 36.5% | 46.8% | 24% | –
8 | Cc1cc(Nc2nc(N3CCN(C)CC3)nc3ccccc23)n[nH]1 | 88% | 57% | 69% | 83.2% | – | 67% | 82.9% | 50.8% | 56.5% | 61.5% | -15.8% (active) | 90.8% | 71.6% | 89.9% | 67.9% | 68.8% | 74.4% | 76.3% | 73% | –
9 | C#Cc1nc2ccccc2c(=O)[nH]1 | -41.8% (active) | -24.6% (active) | -64.2% (active) | -57.5% (active) | – | -70.4% (active) | -21.6% (active) | -11.2% (active) | -47% (active) | -55.2% (active) | -56.1% (active) | 69.2% | -38.2% (active) | -34.6% (active) | – | -64.8% (active) | 41.3% | -70.1% (active) | -69.4% (active) | –
10 | O=C1Nc2ccccc2/C1=C/C(=N/c1nnc(-c2ccc(Cl)cc2)s1)c1ccccc1 | 30.5% | 8.67% (active) | -26.5% (active) | 35.5% | -63.3% (active) | 55.9% | – | 52.2% | 3.35% (active) | -56.3% (active) | 76.4% | 100% | 75.7% | 78.3% | 51.7% | 61.2% | – | 27.9% | -79.3% (active) | –
11 | COc1cc(-c2cc(-c3nc4ccc(Cl)cc4[nH]3)[nH]n2)cc(OC)c1OC | 57.8% | 43.2% | 50.4% | 81.1% | 46.6% | 81.7% | 62.9% | 38.1% | 51.9% | 71.7% | 68.4% | 85% | 26.1% | -5.65% (active) | 37.1% | 60.1% | – | – | 34% | 69.7%
12 | O=C1Nc2ccccc2C12CC(c1ccc(Cl)cc1)=NN2 (configuration not stated) | 115% | 94.5% | 105% | 89.8% | 99.4% | 106% | – | 98.7% | 97.7% | 97.1% | 76% | 90.9% | 78.2% | 92.4% | 95% | 97.7% | – | 99.2% | 99.5% | –
13 | CCc1ccccc1NC(=O)c1sc2nc3c(cc2c1N)C(=O)CCC3 | 2.55% (active) | 11% | 60.8% | 36.6% | – | 40.4% | 65% | 15.1% | 31.2% | 8.59% (active) | -15.4% (active) | 68.9% | 18% | 30.7% | 34.3% | 43.7% | -3.21% (active) | -1.47% (active) | 42.6% | –
14 | CN1CCCCC1CCN1c2ccccc2Sc2ccc(Cl)cc21 (configuration not stated) | 67% | 7.99% (active) | 83.2% | 65.9% | – | 65.8% | 67.4% | 45.2% | 49.3% | 31.4% | 7.16% (active) | 97% | 59.5% | 55.7% | 77.9% | 75% | 76.6% | 90.9% | 68.1% | –
15 | Cc1ccc(C2CC3c4ccccc4C2C2CCCCN32)cc1 (configuration not stated) | 108% | 72% | 85.6% | 109% | – | 90.1% | 59.9% | 94.5% | 99.8% | 90.4% | 69.9% | 87.4% | 80% | 76.4% | 99.3% | – | 78.4% | 91.4% | 84.4% | –
16 | Oc1ccccc1/C=N/Nc1ccc2ccccc2n1 | 55.6% | 17.8% | 35.2% | 57.3% | – | 52% | 62.8% | 52.3% | 25.2% | 48.9% | 31.9% | 67.6% | 57.3% | 51.3% | 40.6% | 74.1% | 33.5% | 42.1% | 42.3% | –
17 | CCCCCCCCCCCCS(=O)CC(C)O (configuration not stated) | 126% | 103% | 116% | 104% | – | 139% | 94.7% | 107% | 104% | 110% | 78.3% | 98.6% | 99.3% | 103% | 92.6% | 102% | 100% | 97.2% | 111% | –
18 | CNC(=S)N/N=C/CSC/C=N/NC(=S)NC | 88.5% | 15.8% | 72% | 83.4% | – | 102% | 67.7% | 92.5% | 87.8% | 24.4% | 88.1% | 101% | 57% | 81.1% | – | 99.3% | 108% | 105% | 84.6% | –
